Here are results for 40 compounds from PubChem BioAssay (Tox21).

The structures appear in SMILES notation. Where “and” joins values, the source holds several entries; their conditions need not be identical. Equal values may be shown once. Results filed as inconclusive are left out. Entries that show only a call come without a potency. The source holds several records for some structures; these can differ, active in one and inactive in another. Calls of active or inactive are those of the source. Calls follow the shape of the dose curve; as a rule, active = well fitted activation curve with a large enough effect in the repeat runs; inconclusive = weak or mixed curves, or effect the other way; inactive = no such curve, though single readings can be large or run the other way.
Potency is read from the fitted curve at half-maximal effect.

This experiment is described as follows: qHTS assay to identify small molecule agonists of the retinoic acid receptor (RAR) signaling pathway (AID 1159553). As to conditions: C3RL4 RARE luciferase reporter, agonist, 6 h; series mostly up to 73.3 µM; activation: at the top concentration. An excerpt: National Center for Advancing Translational Sciences [NCATS] NIH Chemical Genomics Center [NCGC] U.S. Environmental Protection Agency [EPA] National Institutes of Environmental Health Sciences [NIEHS] National Toxicology Program [NTP] Assay overview: All-trans Retinoic acid (atRA) is the potent natural metabolite of retinol and plays an important role in normal embryonic development and maintenance of cellular phenotype in adult animals. atRA is the activating ligand for the retinoic acid receptors (RARs) which form heterodimers with retinoid X receptors (RXRs) on the retinoic acid response element (RARE). Through activation of the RAR/RXRs nuclear receptors, atRA regulates the transcription of a large number of protein-coding genes and regulatory RNAs. Intracellular levels of atRA are controlled by the retinol signaling pathway (RSP) that regulates the biosynthesis and catabolism of atRA to maintain physiological levels. Chemicals that interfere with the RSP can cause abnormal intracellular levels of atRA and therefore are potential developmental toxicants. To assess compounds for the potential adverse effect on embryonic development through interfering with retinol signaling, a cell-based RARE luciferase reporter gene assay was used. C3RL4 cell line (OARSA/CFSAN/FDA, Laurel, MD) was used to screen Tox21 10K compound library for identifying activators of the RSP.
Assay Protocol Summary: C3RL4 cells were seeded at 1,000/well in 5 uL of assay medium into white solid 1,536-well tissue culture plates (Greiner Bio-One North America Inc. Monroe, NC) using a Multidrop Combi (Thermo Scientific, Waltham, MA) dispenser. After incubation at 37 C and 5% CO2 for an overnight, 23 nL of compounds dissolved in DMSO, positive control or DMSO only were transferred by a Pintool station (Kalypsys, San Diego, CA). After 6 hr incubation at 37 C and 5% CO2, 5 uL of Amplite Luciferase reagent (AAT Bioquest Inc. Sunnyvale, CA) was added to each assay plate using a Flying Reagent Dispenser (FRD) (Aurora Discovery, San Diego, CA). Luminescence was quantified on a ViewLux plate reader (PerkinElmer, Waltham, MA) after 30 min incubation at room temperature.
Consider `OC1CCCCCCCCCCC1`, for which the Potency result was “inactive”. Still for that read-out and setting: the same measure for `Cc1ccc2c(n1)Oc1ccc(C(C)C(=O)OCC(=O)N(C)C)cc1C2` (stereo not given): 10.6 µM (active) and 8.41 µM (active). Still for that read-out and setting: the result for `O=C(/C=C/c1ccccc1)OCc1ccccc1` reads 30.6 µM (active) and 29.8 µM (active); that for `CCC(C)(O)CCCC(C)C` (stereo not given), “inactive”. On the same count and under the same terms, the same measure for `Nc1ccccc1N`: 1.25 µM (active) and 1.72 µM (active); for `C#C[C@]1(O)CC[C@H]2[C@@H]3CCc4cc(OC)ccc4[C@H]3CC[C@@]21C`: “inactive”. Consider `CN(C)CCN(Cc1cccs1)c1ccccn1`, for which the Potency entry was “inactive”. Consider `CN1C(C(=O)Nc2ccccn2)=C(O)c2ccccc2S1(=O)=O`, for which the “activation” value is 2.63% (inactive). Regarding `CCCC(=O)O`, the Potency result was “inactive”. Regarding `CC(C(=O)O)c1cccc(C(=O)c2ccccc2)c1` (stereo not given), the Potency entry is “inactive”. Same read-out and setting: the same measure for `O=CCc1ccccc1`: “inactive”. Turning to `O=S(=O)(O)c1ccc(O)cc1`, the Potency result was “inactive”. Same read-out and setting: the result for `Clc1nc(Cl)c(Cl)c(Cl)c1Cl` reads “inactive”; that for `COc1ccc(C(=O)CC(=O)c2ccc(C(C)(C)C)cc2)cc1`, 58.7 µM (active) and inactive; that for `O=Cc1ccccc1O`, “inactive”. Still for that read-out and setting: the same measure for `OC[C@H]1O[C@@H]2O[C@H]3[C@H](O)[C@@H](O)[C@@H](O[C@H]4[C@H](O)[C@@H](O)[C@@H](O[C@H]5[C@H](O)[C@@H](O)[C@@H](O[C@H]6[C@H](O)[C@@H](O)[C@@H](O[C@H]7[C@H](O)[C@@H](O)[C@@H](O[C@H]8[C@H](O)[C@@H](O)[C@@H](O[C@H]1[C@H](O)[C@H]2O)O[C@@H]8CO)O[C@@H]7CO)O[C@@H]6CO)O[C@@H]5CO)O[C@@H]4CO)O[C@@H]3CO`: “inactive”. Take `c1ccncc1`: the Potency result was “inactive”. Take `Cc1ccc(C)c(O)c1C`: the Potency result is “inactive”. `CCC(C)CO` (stereo not given): the Potency entry is “inactive”.

On to `O=C(OCc1ccccc1)c1ccccc1O`, for which the Potency was 9.62 µM (active). The same measure, in the same setting: the same measure for `CCCCC(CC)COCC1CO1` (stereo not given): “inactive”; for `O=C(/C=C/C=C/c1ccc2c(c1)OCO2)N1CCCCC1`: 3.86 µM (active) and 1.93 µM (active); for `O=[N+]([O-])c1ccc2c(c1)Cc1ccccc1-2`: “inactive”.

For `CC(CCC(=O)O)(c1ccc(O)cc1)c1ccc(O)cc1`, the Potency result was “inactive”. On to `Brc1cc(Oc2cc(Br)c(Br)c(Br)c2Br)c(Br)c(Br)c1Br`, for which the “activation” value is -5.15% (inactive).

As for `O=C1c2cccc(O)c2C(=O)c2c(O)cccc21`, the “activation” value is 0.0241% [at 94.8 µM] (inactive).

On to `c1cc(-c2ccncc2)ccn1`, for which the Potency result is “inactive”. In the case of `c1ccc2sc(SSN3CCOCC3)nc2c1`, the “activation” value was -1.3% (inactive). With `CCC(C)c1ccccc1O` (stereo not given), the Potency result is “inactive”.

With `Oc1ccc(O)cc1`, the “activation” value was -13.4% (inactive). As to `CN(C)C(=N)N=C(N)N`, the Potency entry was “inactive”. For `Cc1cccc(C(=O)O)c1`, the Potency entry was “inactive”. On to `C/C=C/C(=O)O`, for which the Potency entry was “inactive”.

On to `Cc1cc2nc3c(=O)[nH]c(=O)nc-3n(C[C@H](O)[C@H](O)[C@H](O)CO)c2cc1C`, for which the Potency result was “inactive”. Regarding `COc1ccc(OC)c(C(O)CNC(=O)CN)c1` (stereo not given), the Potency entry was “inactive”. On to `C[C@]12CCC(=O)C=C1CC[C@@H]1[C@@H]2C(=O)C[C@@]2(C)[C@H]1CC[C@]2(O)C(=O)CO`, for which the “activation” value is -0.0655% (inactive). In the case of `CC(=O)C1(C)CC2=C(CCCC2(C)C)CC1C` (stereo not given), the Potency result is “inactive”. On the same count and under the same terms, the result for `CCCCOCCOCCO` reads “inactive”.

`Cc1cccc(N(C)C(=S)Oc2ccc3ccccc3c2)c1`: the Potency is 2.43 µM (active) and 13.3 µM (active).

For `CCCCC(CC)COC(=O)c1ccc(N(C)C)cc1` (stereo not given), the Potency result was “inactive”.
